Activity calls are given as the source filed them.

The source of these data is PubChem BioAssay.

Assay [1] has as its system PRMT1 (protein arginine N-methyltransferase 1). The assay is described as follows: small molecules binding arginine methyltransferase PRMT1 – biochemical, small-molecule microarray, 635 nm fluorescence, primary screen (AID 1088).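 Note: binding of Prmt1 protein to compounds spotted on small-molecule microarray slides.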 The settings on record: higher = more signal.
The nature of assay [2]: growth effects on S. cerevisiae YJM789 – YJM789 clinical isolate, OD600, 24 h, basal, primary screen (AID 1089).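 Note: growth of clinical yeast isolate S. cerevisiae YJM 789 seeded 1000 cells per well; test concentration not given here.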 The settings on record: higher = more signal, called active from +8 up or from −8 down.
The nature of assay [3]: S. pombe growth modifiers, basal conditions – strain 972, OD600, 24 h, no modulator, primary screen (AID 1090).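 Note: basal condition with compound alone and no growth modifier present; test concentration not given here.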 The settings on record: S. pombe 972 growth, higher = more signal, called active from +8 up or from −8 down.
Assay [4] is described as follows: budding yeast growth modifiers under rapamycin – strain BY4716, OD600, 96 h, primary screen (AID 1091). Note: test concentration not given here. To be noted: S. cerevisiae BY4716 + rapamycin, higher = more signal, called active from +8 up or from −8 down.
For assay [5], the target named is Torsin-1A-interacting protein 2 (Homo sapiens) (UniProt Q8NFQ8). The assay is described as follows: small molecules binding lysate-expressed LULL1 – cell lysate, human LULL1 lysate, 635/667 nm fluorescence, primary screen (AID 1092).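 Note: probe is lysate of COS7 cells overexpressing human LULL1; score merges per-feature 667 nm fluorescence with signal-to-noise.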 The settings on record: small-molecule microarray, hLULL1 lysate binding, 635 nm fluorescence; higher = more signal.
Torsin-1A-interacting protein 2 (Homo sapiens), sequence (Q8NFQ8 whole entry, looked up): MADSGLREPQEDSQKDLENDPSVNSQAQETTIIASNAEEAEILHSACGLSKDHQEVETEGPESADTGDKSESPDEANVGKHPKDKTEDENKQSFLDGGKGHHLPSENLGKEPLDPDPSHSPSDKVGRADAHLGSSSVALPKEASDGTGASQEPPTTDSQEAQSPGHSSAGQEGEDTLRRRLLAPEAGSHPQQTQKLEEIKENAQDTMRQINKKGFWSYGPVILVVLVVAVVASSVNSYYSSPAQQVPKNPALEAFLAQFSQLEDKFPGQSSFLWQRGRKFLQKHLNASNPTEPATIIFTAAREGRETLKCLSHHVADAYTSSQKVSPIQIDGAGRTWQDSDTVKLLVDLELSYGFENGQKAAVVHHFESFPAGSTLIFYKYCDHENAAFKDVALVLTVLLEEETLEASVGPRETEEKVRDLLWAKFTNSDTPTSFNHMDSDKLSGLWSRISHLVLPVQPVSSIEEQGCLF
Assay [6] is described as follows: optical density change of DRC41 E. coli – strain DRC41, OD650, 24 h, E. coli filamentation project, primary screen (AID 1093).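 Note: MC1000 strain lacking acrAB efflux and sulA so SOS filamentation is blocked; test concentration not given here.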 To be noted: E. coli DRC41 growth, higher = more signal, called active from +8 up or from −8 down.
A short description of assay [7]: probe aLefty2 binding to arrayed compounds – biochemical, biotinylated probe, 635/667 nm fluorescence, primary screen (AID 1094).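 Note: score merges spot fluorescence near 667 nm with spot signal-to-noise ratio.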 To be noted: small-molecule microarray, higher = more signal.
Assay [8] concerns Noggin (protein binding on small-molecule microarray). The experiment in a line: small molecules binding Noggin protein – biochemical, 635/667 nm fluorescence, primary screen (AID 1095).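 Note: score merges 667 nm feature fluorescence with signal to noise over triplicate slides.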 The settings on record: 635 nm fluorescence, higher = more signal.
In assay [9] the target is Neurogenic locus notch homolog protein 3 (Homo sapiens) (UniProt Q9UM47). The experiment in a line: small molecules binding NOTCH3 protein – biochemical, 635/667 nm fluorescence, primary screen (AID 1096). To be noted: small-molecule microarray, 635 nm fluorescence, higher = more signal.
Neurogenic locus notch homolog protein 3 (Homo sapiens), sequence (Q9UM47 whole entry, looked up): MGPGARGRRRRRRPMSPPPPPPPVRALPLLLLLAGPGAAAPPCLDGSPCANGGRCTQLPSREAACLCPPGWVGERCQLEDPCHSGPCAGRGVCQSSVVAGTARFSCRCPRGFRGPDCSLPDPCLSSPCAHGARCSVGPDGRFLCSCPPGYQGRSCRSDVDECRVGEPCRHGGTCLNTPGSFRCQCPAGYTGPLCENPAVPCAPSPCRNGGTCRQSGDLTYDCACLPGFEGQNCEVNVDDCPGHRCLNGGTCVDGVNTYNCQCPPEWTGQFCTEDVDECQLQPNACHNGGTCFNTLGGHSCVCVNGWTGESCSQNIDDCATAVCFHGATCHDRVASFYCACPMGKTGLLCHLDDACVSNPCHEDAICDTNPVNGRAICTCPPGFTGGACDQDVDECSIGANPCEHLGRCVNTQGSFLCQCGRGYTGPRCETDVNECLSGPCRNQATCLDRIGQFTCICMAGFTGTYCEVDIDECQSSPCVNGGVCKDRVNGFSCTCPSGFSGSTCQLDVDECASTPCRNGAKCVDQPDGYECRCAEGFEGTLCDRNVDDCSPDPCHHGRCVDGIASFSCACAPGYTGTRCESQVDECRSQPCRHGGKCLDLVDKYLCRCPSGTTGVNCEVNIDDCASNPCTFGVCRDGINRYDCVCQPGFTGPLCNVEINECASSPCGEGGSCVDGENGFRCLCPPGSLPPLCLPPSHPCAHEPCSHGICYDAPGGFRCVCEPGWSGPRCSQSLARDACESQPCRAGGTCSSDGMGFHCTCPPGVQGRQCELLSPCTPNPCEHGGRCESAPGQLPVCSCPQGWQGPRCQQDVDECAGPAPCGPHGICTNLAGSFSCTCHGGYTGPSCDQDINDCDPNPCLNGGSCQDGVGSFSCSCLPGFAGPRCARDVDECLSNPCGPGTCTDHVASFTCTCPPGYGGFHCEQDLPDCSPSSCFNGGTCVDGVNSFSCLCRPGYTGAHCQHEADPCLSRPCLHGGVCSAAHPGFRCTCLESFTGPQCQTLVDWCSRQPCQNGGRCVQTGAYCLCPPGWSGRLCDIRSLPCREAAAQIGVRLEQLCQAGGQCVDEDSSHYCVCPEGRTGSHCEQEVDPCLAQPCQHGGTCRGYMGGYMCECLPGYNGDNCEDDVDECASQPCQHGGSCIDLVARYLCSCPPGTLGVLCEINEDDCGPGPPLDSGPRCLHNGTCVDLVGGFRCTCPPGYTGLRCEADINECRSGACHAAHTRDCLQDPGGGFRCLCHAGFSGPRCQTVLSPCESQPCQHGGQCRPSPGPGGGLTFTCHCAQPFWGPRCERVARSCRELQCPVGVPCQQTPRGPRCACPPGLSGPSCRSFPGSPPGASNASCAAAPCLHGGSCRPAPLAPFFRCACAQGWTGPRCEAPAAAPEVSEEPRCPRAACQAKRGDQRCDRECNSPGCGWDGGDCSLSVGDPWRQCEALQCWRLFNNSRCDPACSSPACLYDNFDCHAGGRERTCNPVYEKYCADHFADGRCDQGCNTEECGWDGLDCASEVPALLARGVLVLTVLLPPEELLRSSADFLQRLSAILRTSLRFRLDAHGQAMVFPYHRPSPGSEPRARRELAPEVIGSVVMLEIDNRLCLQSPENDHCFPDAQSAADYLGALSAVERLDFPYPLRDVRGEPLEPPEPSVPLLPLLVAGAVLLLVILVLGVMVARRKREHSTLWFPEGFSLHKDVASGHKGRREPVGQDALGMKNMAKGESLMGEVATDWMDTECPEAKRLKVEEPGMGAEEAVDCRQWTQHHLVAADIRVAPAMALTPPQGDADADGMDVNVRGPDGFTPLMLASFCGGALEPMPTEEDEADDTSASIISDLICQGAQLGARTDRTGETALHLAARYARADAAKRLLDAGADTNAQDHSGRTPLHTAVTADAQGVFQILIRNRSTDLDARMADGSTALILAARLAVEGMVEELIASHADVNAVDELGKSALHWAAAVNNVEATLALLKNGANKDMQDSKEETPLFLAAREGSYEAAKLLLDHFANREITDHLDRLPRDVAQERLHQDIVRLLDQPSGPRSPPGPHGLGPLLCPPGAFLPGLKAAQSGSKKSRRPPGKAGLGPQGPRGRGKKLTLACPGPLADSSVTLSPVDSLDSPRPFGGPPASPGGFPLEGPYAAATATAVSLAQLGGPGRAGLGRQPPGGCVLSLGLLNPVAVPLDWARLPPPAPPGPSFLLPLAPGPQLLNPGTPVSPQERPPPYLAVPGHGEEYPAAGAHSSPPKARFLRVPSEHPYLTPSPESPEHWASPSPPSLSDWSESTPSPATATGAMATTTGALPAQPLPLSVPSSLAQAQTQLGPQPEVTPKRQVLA
Assay [10] in a line: probe aEGFR binding to arrayed compounds – biochemical, biotinylated probe, 635/667 nm fluorescence, primary screen (AID 1097).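 Note: probe is a biotinylated anti-EGFR antibody binding compounds printed on slides; score combines fluorescence near 667 nm and signal to noise of each spot.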 To be noted: small-molecule microarray, higher = more signal.
Assay [11] has as its system Plasmodium falciparum Sir2 (PF13_0152, Sir2A). The assay is described as follows: Plasmodium falciparum Sir2A binding compounds – biochemical, small-molecule microarray, 635 nm fluorescence, primary screen (AID 1098).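 Note: score merges spot fluorescence intensity with its signal-to-noise ratio.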 The settings on record: fluorescence 635 nm, higher = more signal.
Assay [12] is described as follows: probe aDKK1 binding to arrayed compounds – biochemical, biotinylated probe, 635/667 nm fluorescence, primary screen (AID 1099).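 Note: score merges 667nm spot fluorescence with signal to noise across triplicate slides; reference of the scale not given here.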 To be noted: small-molecule microarray, higher = more signal.
A short description of assay [13]: probe aCHRDL2 binding to arrayed compounds – biochemical, biotinylated probe, 635/667 nm fluorescence, primary screen (AID 1100). To be noted: small-molecule microarray, higher = more signal.
Assay [14] can be described thus: change in splice reporter luminescence, either direction, cell-based, HEK293, spliceosome inhibition project, primary screen (AID 1101).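 Note: HEK293 cells carrying a splicing-competent luciferase reporter gene; test concentration not given here.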 To be noted: HEK293 splicing luciferase reporter, 24 h, higher = more signal, called active from +8 up or from −8 down.
Assay [15] has as its target Fibroblast growth factor 10 (Homo sapiens) (UniProt O15520). The experiment in a line: compounds binding fibroblast growth factor 10 – biochemical, small-molecule microarray, 635 nm fluorescence, primary screen (AID 1102). To be noted: FGF10 binding, fluorescence 635 nm, higher = more signal.
The subject of assay [16] is glycogen synthase kinase-3 (GSK3A per assay name; protocol says GSK3B). The experiment in a line: compounds binding glycogen synthase kinase-3 – biochemical, small-molecule microarray, 635 nm fluorescence, GSK3A, primary screen (AID 1103). Note: the record names both GSK3A and GSK3B. The settings on record: fluorescence 635 nm, higher = more signal.
Assay [17] addresses Epidermal growth factor receptor (Homo sapiens) (UniProt P00533). The experiment in a line: compounds binding epidermal growth factor receptor – biochemical, small-molecule microarray, 635 nm fluorescence, primary screen (AID 1104).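 Note: score merges 667 nm emission intensity with spot signal to noise over triplicate slides.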 To be noted: EGFR binding, higher = more signal.
In assay [18] the target is Follistatin-related protein 3 (Homo sapiens) (UniProt O95633). The experiment in a line: compounds binding follistatin-related protein 3 – biochemical, small-molecule microarray, 635 nm fluorescence, primary screen (AID 1105).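 Note: score merges emission near 667 nm and signal to noise per printed spot across three slides.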 To be noted: FSTL3 binding, higher = more signal.
Follistatin-related protein 3 (Homo sapiens), sequence (O95633 whole entry, looked up): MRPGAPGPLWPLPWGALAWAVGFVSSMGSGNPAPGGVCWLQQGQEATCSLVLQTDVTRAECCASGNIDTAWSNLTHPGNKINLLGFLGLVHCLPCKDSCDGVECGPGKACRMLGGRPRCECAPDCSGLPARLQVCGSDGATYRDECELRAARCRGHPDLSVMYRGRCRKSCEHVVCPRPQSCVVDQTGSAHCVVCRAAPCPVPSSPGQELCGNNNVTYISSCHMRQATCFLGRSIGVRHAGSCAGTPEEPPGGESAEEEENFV
Assay [19] addresses Dickkopf-related protein 1 (Homo sapiens) (UniProt O94907). The experiment in a line: small molecules binding DKK1 protein – biochemical, small-molecule microarray, 635 nm fluorescence scan, primary screen (AID 1106).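 Note: score merges emission near 667 nm with signal to noise over three replicate slides.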 The settings on record: higher = more signal.
In assay [20] the test system is Inhibin beta A chain (activin A). The assay is described as follows: small molecules binding activin A – biochemical, small-molecule microarray, 635 nm fluorescence scan, primary screen (AID 1107).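 Note: mouse activin A protein probed at 4.33 µg/mL on printed slides; score merges bound-protein fluorescence near 667 nm with spot signal-to-noise.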 The settings on record: INHBA, higher = more signal.

Epidermal growth factor receptor (Homo sapiens), sequence (P00533 whole entry, looked up): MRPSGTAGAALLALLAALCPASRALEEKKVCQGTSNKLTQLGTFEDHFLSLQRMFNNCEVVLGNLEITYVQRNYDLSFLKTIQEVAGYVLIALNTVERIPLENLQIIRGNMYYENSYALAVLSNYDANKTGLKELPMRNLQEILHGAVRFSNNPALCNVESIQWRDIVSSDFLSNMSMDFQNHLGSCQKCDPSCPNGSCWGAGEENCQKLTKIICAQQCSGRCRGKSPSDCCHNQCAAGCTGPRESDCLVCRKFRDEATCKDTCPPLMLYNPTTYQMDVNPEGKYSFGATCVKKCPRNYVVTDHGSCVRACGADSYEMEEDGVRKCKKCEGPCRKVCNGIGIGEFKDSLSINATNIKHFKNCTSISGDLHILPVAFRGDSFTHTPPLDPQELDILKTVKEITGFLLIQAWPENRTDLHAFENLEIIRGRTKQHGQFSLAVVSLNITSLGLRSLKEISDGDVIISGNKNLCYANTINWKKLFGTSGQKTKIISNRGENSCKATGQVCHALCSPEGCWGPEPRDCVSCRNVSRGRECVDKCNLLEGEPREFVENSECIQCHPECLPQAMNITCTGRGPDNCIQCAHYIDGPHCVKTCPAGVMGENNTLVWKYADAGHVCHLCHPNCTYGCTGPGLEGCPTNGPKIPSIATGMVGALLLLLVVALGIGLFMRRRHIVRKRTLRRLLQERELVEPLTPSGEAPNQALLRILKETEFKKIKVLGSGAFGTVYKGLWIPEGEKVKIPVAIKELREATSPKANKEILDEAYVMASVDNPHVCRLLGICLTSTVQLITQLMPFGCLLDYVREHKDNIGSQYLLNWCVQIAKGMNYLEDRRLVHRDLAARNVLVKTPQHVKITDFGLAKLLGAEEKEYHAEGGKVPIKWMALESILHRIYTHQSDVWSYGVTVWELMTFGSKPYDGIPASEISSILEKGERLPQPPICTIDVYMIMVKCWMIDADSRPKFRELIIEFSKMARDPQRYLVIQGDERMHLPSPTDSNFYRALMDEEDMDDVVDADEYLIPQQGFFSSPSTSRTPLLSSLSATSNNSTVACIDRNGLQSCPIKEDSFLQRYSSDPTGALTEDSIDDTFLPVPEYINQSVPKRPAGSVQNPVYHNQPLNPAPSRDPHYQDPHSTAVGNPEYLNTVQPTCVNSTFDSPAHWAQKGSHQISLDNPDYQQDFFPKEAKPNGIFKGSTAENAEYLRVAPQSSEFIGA
Dickkopf-related protein 1 (Homo sapiens), sequence (O94907 whole entry, looked up): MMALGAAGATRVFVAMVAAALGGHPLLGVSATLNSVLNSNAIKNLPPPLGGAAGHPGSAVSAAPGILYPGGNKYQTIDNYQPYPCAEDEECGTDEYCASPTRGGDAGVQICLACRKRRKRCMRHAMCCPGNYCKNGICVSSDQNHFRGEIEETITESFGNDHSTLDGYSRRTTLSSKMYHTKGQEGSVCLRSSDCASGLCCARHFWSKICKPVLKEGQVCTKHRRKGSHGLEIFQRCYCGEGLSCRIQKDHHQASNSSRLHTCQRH
Fibroblast growth factor 10 (Homo sapiens), sequence (O15520 whole entry, looked up): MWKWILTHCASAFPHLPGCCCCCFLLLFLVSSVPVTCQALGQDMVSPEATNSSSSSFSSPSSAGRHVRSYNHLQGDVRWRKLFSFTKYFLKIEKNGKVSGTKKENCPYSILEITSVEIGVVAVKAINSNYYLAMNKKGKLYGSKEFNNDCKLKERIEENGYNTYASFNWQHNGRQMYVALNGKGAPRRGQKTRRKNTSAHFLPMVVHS

On to `CC(CO)N1C(=O)[C@]2(C)C3C(=O)OCCC/C=C\[C@H]3OC23C=CCN(c2ccc(Cl)cc2)C(=O)[C@@H]13` (stereo not given in full), for which the composite z-score in assay [1] is -1.06; in [5] it was -1.08; in assay [7] it was -0.152; in assay [8], -0.554; in assay [9], -0.162; in [10], -0.165. In addition, the composite z-score in [11] was -0.714; in assay [12], -0.0842; in [13], 0.167; in assay [15], -0.39; in assay [16], -0.558; in assay [17], -0.558. For the same compound, the composite z-score in [18] is -0.798; in assay [19], -0.0396; in assay [20], -0.0439. Moreover, the z-score in assay [2] is 0.0276 (inactive); in assay [3], -0.358 (inactive); in assay [4], -0.14 (inactive); in [6], 0.525 (inactive); in assay [14], -0.712 (inactive).
`[N-]=[N+]=Nc1ccccc1[C@@H]1OC(c2ccc(OCCCO)cc2)=N[C@]1(Cc1ccccc1)C(=O)O`: the composite z-score is 1.56 in [1]; 2.43 in assay [5]; 0.106 in [7]; 0.522 in assay [8]; 1.05 in assay [9]; -0.268 in [10]. Moreover, the composite z-score in [11] is 0.77; in assay [12], 0.973; in [13], 0.0948; in assay [15] it was 0.747; in assay [16], 0.655; in assay [17] it was -0.129. The composite z-score is 0.455 in [18], -0.347 in [19] and 1.2 in assay [20]. Further, the z-score in assay [2] was 0.85 (inactive); in assay [3], 0.594 (inactive); in assay [4] it was 1.82 (inactive); in assay [6] it was 0.779 (inactive); in assay [14] it was -0.689 (inactive).
In the case of `COC(=O)[C@@]1(Cc2ccc(F)cc2)[C@H]2c3cc(C(=O)N(C)C)n(CCc4ccc(OC)c(Br)c4)c3C[C@H]2CN1C(=O)c1ccccc1`, the composite z-score in assay [1] is -0.0641; in [5] it was 2.52; in [7], 0.768; in assay [8], 0.716; in assay [9], 0.346; in assay [10], 0.557. The composite z-score in assay [11] was 0.514; in [12], 1.1; in assay [13] it was 0.732; in assay [15], 0.856; in assay [16] it was 0.182; in assay [17] it was -0.086. The composite z-score was 0.145 in assay [18], -0.257 in [19] and 1.01 in [20]. Moreover, the z-score in assay [2] is -0.309 (inactive); in assay [3], -1.09 (inactive); in assay [4] it was -0.122 (inactive); in assay [6] it was -1.29 (inactive); in [14], 1.6 (inactive).
In the case of `CN(C)C(=O)[C@@]1(Cc2ccccc2)N=C(c2ccc(OCCCO)cc2)O[C@H]1c1ccccc1`, the composite z-score was 0.584 in assay [1]; 3.4 in assay [5]; 0.344 in assay [7]; -0.642 in assay [8]; 0.229 in assay [9]; 0.642 in [10]. Further, the composite z-score in assay [11] was 1.46; in assay [12], 1.26; in assay [13] it was 1.24; in assay [15], 1.2; in assay [16], 1.18; in assay [17] it was -0.591. For the same compound, the composite z-score was 0.109 in [18], -0.273 in assay [19] and 0.139 in assay [20]. The z-score in [2] is -0.826 (inactive); in [3], -2.23 (inactive); in assay [4] it was 0.221 (inactive); in [6], 0.982 (inactive); in assay [14], -0.24 (inactive).
`[N-]=[N+]=Nc1ccccc1C[C@@]1(C(N)=O)N=C(c2ccc(OCCCO)cc2)O[C@@H]1c1ccccc1N=[N+]=[N-]`: the composite z-score in [1] is 0.319; in [5], 2.05; in assay [7], 0.281; in assay [8] it was -0.467; in assay [9], 0.0955; in assay [10] it was 0.639. Moreover, the composite z-score in assay [11] was 0.749; in assay [12], 1.14; in assay [13], 0.974; in assay [15], -0.24; in assay [16], 0.385; in [17] it was 0.181. Also, the composite z-score in [18] was -0.199; in assay [19], -0.459; in [20], 1.46. Moreover, the z-score in assay [2] was -0.974 (inactive); in assay [3], -1.01 (inactive); in assay [4], -0.933 (inactive); in assay [6], 0.905 (inactive); in [14], -1.36 (inactive).
